Screen size: about 5,500 compounds; about 2,000 (36%) were called active. Another 18% or so got no clear call; they are omitted. The list shows a part of the results. Unmarked numbers belong to inactive results. Rule as the data show it: active = normalized growth mostly below about 0.91 (no sharp cut-off); inconclusive = no clear call, values can overlap the other calls; inactive = mostly above about 0.92.
Assay: chemical genetic growth profiling, strain panel (AID 1159580);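 also: tested at 20 µM; growth read once vehicle control cultures reached saturation at 30 °C; 1 = growth at the plate median or of vehicle wells; lower values mean less growth of the strain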
Conditions: S. cerevisiae deletion strains, growth OD

CC[C@]12CCCN3CCc4c(n(c5ccccc45)C(=O)C1)[C@@H]32
normalized growth (locus YAL013W, strain DEP1, active compounds read low): 0.967
normalized growth (locus YAL021C, strain ccr4, active compounds read low): 0.968
normalized growth (locus YAL026C, strain drs2, active compounds read low): 1.04
normalized growth (locus YAL030W, strain snc1, active compounds read low): 1.01
normalized growth (locus YBL061C, strain skt5, active compounds read low): 1.01
normalized growth (locus YBR009C, strain hhf1, active compounds read low): 1.01
normalized growth (locus YBR021W, strain FUR4, active compounds read low): 1.07
normalized growth (locus YBR023C, strain chs3, active compounds read low): 1
normalized growth (locus YBR171W, strain sec66, active compounds read low): 0.999
normalized growth (locus YBR229C, strain ROT2, active compounds read low): 1.02
normalized growth (locus YBR231C, strain swc5, active compounds read low): 1.01
normalized growth (locus YBR279W, strain paf1, active compounds read low): 1
normalized growth (locus YCL011C, strain gbp2, active compounds read low): 1.01
normalized growth (locus YCL016C, strain dcc1, active compounds read low): 0.983
normalized growth (locus YCL029C, strain bik1, active compounds read low): 0.989
normalized growth (locus YCL069W, strain vba3, active compounds read low): 1
normalized growth (locus YCR088W, strain abp1, active compounds read low): 1.01
normalized growth (locus YDL005C, strain med2, active compounds read low): 1
normalized growth (locus YDL035C, strain GPR1, active compounds read low): 0.941
normalized growth (locus YDL040C, strain nat1, active compounds read low): 1
normalized growth (locus YDL074C, strain BRE1, active compounds read low): 0.9
normalized growth (locus YDL101C, strain DUN1, active compounds read low): 0.977
normalized growth (locus YDL134C, strain PPH21, active compounds read low): 0.951
normalized growth (locus YDL185W, strain tfp1, active compounds read low): 0.953
normalized growth (locus YDL192W, strain arf1, active compounds read low): 0.977
normalized growth (locus YDR001C, strain nth1, active compounds read low): 0.998
normalized growth (locus YDR069C, strain doa4, active compounds read low): 1.04
normalized growth (locus YDR101C, strain arx1, active compounds read low): 0.98
normalized growth (locus YDR137W, strain rgp1, active compounds read low): 1.15
normalized growth (locus YDR150W, strain NUM1, active compounds read low): 0.988
normalized growth (locus YDR159W, strain sac3, active compounds read low): 0.995
normalized growth (locus YDR162C, strain NBP2, active compounds read low): 0.552 (active)
normalized growth (locus YDR195W, strain ref2): 1.01
normalized growth (locus YDR297W, strain sur2, active compounds read low): 1.01
normalized growth (locus YDR318W, strain mcm21, active compounds read low): 0.978
normalized growth (locus YDR334W, strain swr1, active compounds read low): 1
normalized growth (locus YDR335W, strain msn5, active compounds read low): 0.998
normalized growth (locus YDR388W, active compounds read low): 0.993
normalized growth (locus YDR392W, strain spt3, active compounds read low): 0.804
normalized growth (locus YDR502C, strain sam2, active compounds read low): 0.984
normalized growth (locus YEL003W, strain gim4, active compounds read low): 1
normalized growth (locus YEL037C, strain rad23, active compounds read low): 0.993
normalized growth (locus YEL061C, strain CIN8 (second series), active compounds read low): 1
normalized growth (locus YEL061C, strain CIN8, active compounds read low): 0.992
normalized growth (locus YER015W, strain faa2, active compounds read low): 0.997
normalized growth (locus YER016W, strain bim1, active compounds read low): 0.999
normalized growth (locus YER110C, active compounds read low): 0.975
normalized growth (locus YER111C, strain swi4, active compounds read low): 0.998
normalized growth (locus YER155C, strain BEM2 (second series), active compounds read low): 0.976
normalized growth (locus YER155C, strain BEM2, active compounds read low): 1.01
normalized growth (locus YER167W, strain BCK2, active compounds read low): 1
normalized growth (locus YFR010W, strain ubp6, active compounds read low): 1.01
normalized growth (locus YGL078C, strain dbp3, active compounds read low): 0.983
normalized growth (locus YGL086W, strain mad1, active compounds read low): 0.992
normalized growth (locus YGL167C, strain pmr1, active compounds read low): 0.98
normalized growth (locus YGL173C, strain kem1, active compounds read low): 1.02
normalized growth (locus YGL227W, strain vid30, active compounds read low): 1.01
normalized growth (locus YGL240W, strain doc1, active compounds read low): 0.999
normalized growth (locus YGL248W, strain PDE1, active compounds read low): 0.857 (active)
normalized growth (locus YGL253W, strain hxk2, active compounds read low): 1.03
normalized growth (locus YGR135W, strain pre9, active compounds read low): 0.97
normalized growth (locus YGR252W, strain gcn5, active compounds read low): 1.03
normalized growth (locus YHR013C, strain ard1, active compounds read low): 0.98
normalized growth (locus YHR027C, strain rpn1, active compounds read low): 1
normalized growth (locus YHR030C, strain SLT2, active compounds read low): 0.885 (active)
normalized growth (locus YHR079C, strain IRE1 (second series), active compounds read low): 0.982
normalized growth (locus YHR094C, strain hxt1, active compounds read low): 0.99
normalized growth (locus YHR129C, strain ARP1, active compounds read low): 0.993
normalized growth (locus YHR142W, strain chs7, active compounds read low): 1.01
normalized growth (locus YHR200W, strain rpn10, active compounds read low): 0.981
normalized growth (locus YIL066C, strain RNR3, active compounds read low): 0.987
normalized growth (locus YIL073C, strain SPO22, active compounds read low): 0.692
normalized growth (locus YIL125W, strain kgd1, active compounds read low): 0.989
normalized growth (locus YIR030C, strain dcg1, active compounds read low): 0.978
normalized growth (locus YJL092W, strain hpr5, active compounds read low): 0.997
normalized growth (locus YJL095W, strain BCK1 (second series), active compounds read low): 0.996
normalized growth (locus YJL095W, strain BCK1, active compounds read low): 0.956
normalized growth (locus YJL115W, strain asf1, active compounds read low): 0.994
normalized growth (locus YJL129C, strain trk1, active compounds read low): 1.01
normalized growth (locus YJL134W, strain LCB3, active compounds read low): 0.993
normalized growth (locus YJL154C, strain vps35, active compounds read low): 0.993
normalized growth (locus YJL164C, strain tpk1, active compounds read low): 0.984
normalized growth (locus YJL166W, strain qcr8, active compounds read low): 1.01
normalized growth (locus YJL168C, strain set2, active compounds read low): 0.992

From PubChem BioAssay AID1159580 (chemical genetic matrix, 2015)
